The results in this text go back to PubChem BioAssay (NCATS).

Calls of active or inactive are those of the source. Calls follow the shape of the dose curve; as a rule, active = well fitted curve in the direction sought with a large enough effect; inconclusive = small, poorly fitted or top-dose-only effect, or another doubt; inactive = no such curve, though single readings can be large or run the other way.

Chain of Methanococcus maripaludis chaperonin (MmCpn) (Q6LX38 1-543): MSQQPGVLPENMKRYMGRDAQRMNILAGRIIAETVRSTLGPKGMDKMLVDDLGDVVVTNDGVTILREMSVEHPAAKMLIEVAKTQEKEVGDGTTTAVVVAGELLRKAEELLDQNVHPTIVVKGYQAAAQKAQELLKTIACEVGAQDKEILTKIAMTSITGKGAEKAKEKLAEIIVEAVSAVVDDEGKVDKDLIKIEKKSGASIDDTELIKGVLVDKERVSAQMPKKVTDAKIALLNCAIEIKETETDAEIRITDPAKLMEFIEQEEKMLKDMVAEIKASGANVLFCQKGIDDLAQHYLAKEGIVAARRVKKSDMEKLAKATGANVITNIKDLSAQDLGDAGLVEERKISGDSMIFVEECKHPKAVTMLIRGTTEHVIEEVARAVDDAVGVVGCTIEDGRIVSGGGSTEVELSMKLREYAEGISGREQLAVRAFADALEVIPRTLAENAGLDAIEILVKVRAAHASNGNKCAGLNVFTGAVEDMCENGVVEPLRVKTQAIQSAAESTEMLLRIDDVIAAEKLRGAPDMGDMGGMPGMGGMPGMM

The assay concerns the target Methanococcus maripaludis chaperonin (MmCpn) (UniProt Q6LX38). Nature of the assay: High-Throughput Screening for Modulators of Cytosolic Chaperonin Activity: MmCpn Primary Screen (AID 488978). The settings on record: Purified MmCpn ATPase activity, ADP HTRF detection, 10 min; series mostly up to 76.9 µM. From the text: Chaperonins are key components of the cellular chaperone machinery. These large complexes consist of two stacked 7-9 membered rings, each containing a central cavity. Substrates are folded within the cavity in an ATP-dependent manner. TRiC is a complex of eight different, essential proteins. As each of the genes encoding the eight subunits is essential for cell viability and no protocol has been developed to overexpress this enzyme to high levels, several groups have turned to the archaeal homolog of TRiC from Methanococcus maripaludis (MmCpn) as a model system for the study of the type II chaperonin family.
MmCpn was kindly provided by the laboratory of Judith Frydman.
1. Dispense 1.5 ul enzyme of either TriC at 100 nM or MmCpn at 50 nM final concentration.
2. Transfer 23 nl of compound to plate, incubate 5 min at RT.
3. 1.5 ul ATP at 30 uM at final concentration dispensed into plate.
4. Incubate for 10 minutes at 37C (MmCPN), 30C (TriC).
5. 3 ul of the Cisbio ADP Transcreener HTRF detection reagent prepared according to protocol dispensed into plate.
6. Incubate for 5 minutes.
7. Read using EnVision plate reader at Excitation = 320nm and Emission = 590nm, 665nm
(In general: Time-resolved FRET reads energy transfer from a long-lived donor to a nearby acceptor.)
Turning to `OC[C@H]1O[C@@H](n2cnc3c(NC4CCCCC4)ncnc32)[C@H](O)[C@@H]1O`, the compound was called inactive.

On to `O=C1NC(=O)/C(=C/c2ccc(-c3ccc(F)cc3O)o2)S1`, for which the compound was classed as inactive.

Regarding `C#C[C@]1(O)CC[C@H]2[C@@H]3CCC4=Cc5oncc5CC4(C)[C@H]3CCC21C` (stereo not given in full), the call was inactive.

In the case of `COc1cc(OC)c(/C=C2/C(=O)Nc3ccccc32)c(OC)c1`, the outcome was inactive.

Take `CCc1c(C(=O)NCCc2ccc(N3CCCCC3)cc2)[nH]c2ccc(Cl)cc12`: the result was inactive.

Consider `CCCCCCCCCCCCCCCC(=O)OC(CC(=O)O)C[N+](C)(C)C` (stereo not given), for which the outcome was inactive.

As to `O=Nc1ccc2oc(=O)ccc2c1`, the compound was called inactive.

For `CC(C)NC[C@@H](O)c1ccc(O)c(O)c1`, the outcome was inactive.

For the compound `COc1cc2nc(N3CCN(C(=O)OCc4ccccc4)C(C(=O)NC(C)(C)C)C3)nc(N)c2cc1OC` (stereo not given), the outcome was inactive.

Take `CC(=O)/C=C1\C(=O)N(C)c2ccccc21`: the call was inactive.

For the compound `CN1CCc2cc(O)c(O)cc2C(c2ccccc2)C1` (stereo not given), the compound was classed as inactive.

On to `NO`, for which the call was inactive.

On to `O=c1[nH]c2cc(C(F)(F)F)ccc2n1-c1cc(C(F)(F)F)ccc1O`, for which the outcome was inactive.

For `CC(COc1ccc(/C=C/c2ccccc2)cc1)[N+](C)(C)C` (stereo not given), the outcome was inactive.

`NCCCS(=O)(=O)O`: the call was inactive.

For the compound `CCCCCCCCCCCCCCCC(=O)NCC(COP(=O)([O-])OCC[N+](C)(C)C)OCC` (stereo not given), the call was inactive.

Regarding `Cc1ccc(O)c(N=Nc2ccccc2)n1`, the call was inactive.

In the case of `CCCC1(C)C(C#N)(C#N)C1(C#N)C#N`, the outcome was inactive.

Consider `NC(=S)c1ccc[n+]([C@@H]2O[C@@H](COP(=O)([O-])OP(=O)(O)OC[C@H]3O[C@@H](n4cnc5c(N)ncnc54)[C@H](OP(=O)(O)O)[C@@H]3O)C(O)C2O)c1` (stereo not given in full), for which the call was inactive.

For the compound `O=C(O)CNC(=O)C(CS)Cc1ccccc1` (stereo not given), the result was inactive.

Regarding `CN=c1nc(-c2ccccc2)n(-c2ccccc2)s1`, the compound was called inactive.

As to `Nc1nc(SCc2ccc([N+](=O)[O-])cc2)c2ncn([C@@H]3O[C@H](CO)[C@@H](O)[C@H]3O)c2n1`, the compound was called inactive.

For the compound `CN1CCC[C@H]1c1cccnc1`, the outcome was inactive.

Consider `CN1CCc2cccc3c2C1Cc1ccc(O)c(O)c1-3` (stereo not given), for which the compound was called inactive.

Take `Nc1nc(Cl)nc2c1ncn2[C@@H]1O[C@H](COP(=O)(O)OP(=O)(O)OP(=O)(O)O)[C@@H](O)[C@H]1O`: the compound was classed as inactive.

Regarding `CNCC[C@H](Oc1ccc(C(F)(F)F)cc1)c1ccccc1`, the outcome was inactive.

On to `Cn1ncc(S(=O)(=O)Cc2ccccc2)c(Br)c1=O`, for which the compound was classed as inactive.

Consider `N#C/C(=C\c1ccc(O)c(O)c1)C(=O)NCc1ccccc1`, for which the outcome was inactive.

As to `O=C1NC(=O)/C(=C/c2ccc3nccnc3c2)S1`, the result was inactive.

Turning to `CN(C)CCCO[C@@H]1[C@H]2OC(C)(C)O[C@H]2O[C@@H]1[C@H](O)CO`, the compound was classed as inactive.

As for `Nc1ncnc2c1c(I)cn2[C@@H]1C[C@H](N)[C@@H](O)[C@H]1O`, the result was inactive.

Take `COc1cccc(C(=O)NCCN2CCN(c3ccc(Cl)cc3)CC2)c1`: the compound was classed as inactive.

In the case of `NCCSSCCN`, the compound was classed as inactive.

`Oc1cc(O)cc(/C=C/c2ccc(O)c(O)c2)c1`: the compound was classed as inactive.

On to `O=C1NC(O)=NC1(c1ccccc1)c1ccccc1`, for which the call was inactive.

`Nc1ncnc2c1ncn2[C@@H]1O[C@H](COP(=O)(O)OP(=O)(O)OP(=O)(O)OP(=O)(O)OC[C@@H]2O[C@H](n3cnc4c(N)ncnc43)[C@@H](O)[C@H]2O)[C@@H](O)[C@H]1O`: the compound was classed as inactive.

As for `CCCCCCCCCCCCCCCCCC(=O)NCC(COP(=O)([O-])OCC[N+](C)(C)C)OCC` (stereo not given), the call was inactive.

Consider `CN1CCc2ccccc2Cc2[nH]c3ccccc3c2CC1`, for which the compound was called inactive.

For `Oc1cc2c(cc1O)CN(C(=S)NCCc1ccc(Cl)cc1)CCC2`, the compound was called inactive.

`O=C(O)[C@@H]1C[C@@H](C(=O)O)N1`: the compound was called inactive.
